Pf growth 96h – P. falciparum growth inhibition at 96 hour, primary screen for plastid delayed-death inhibitors | AID 504834 | P. falciparum luciferase reporter growth, 96 h | 320,000 compounds, 6.9% hits | Potency, µM (titrated, usually from 28.7 µM), for the others: at the highest dose activity change, negative = inhibition, actives largely listed as inhibitors
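Erythrocytes infected with luciferase-expressing P. falciparum were dispensed at 2% hematocrit and 0.05% parasitemia (final), then incubated with compounds 96 hours at 37 C in 5% CO2. Luminescence after detection reagent addition reported growth.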
Pf growth 48h – inhibits P. falciparum growth in the first generation, 48 h; P. falciparum luciferase growth in erythrocytes, 48 h; Potency, µM (doses to about 28.7 µM), without a hit: top-dose activity change, negative = inhibition, hits mostly inhibitors; 310,000 compounds, 5.9% hits
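Luminescence readout; reporter = integrated firefly luciferase in P. falciparum. RBC culture at 2% hematocrit, 0.1% parasitemia final, 37 C/5% CO2; decreased signal taken as growth inhibition.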
AMA1-RON2 inh – disrupts binding of P. falciparum AMA1 to RON2. Potency, µM (highest dose often 58.2 µM), for the others: at the highest dose activity change, negative = inhibition, hits mostly inhibitors. AlphaScreen AMA1-biotinylated RON2 peptide binding. 360,000 compounds, 0.2% hits. AID 720542;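 note: 0% = vehicle wells and -100% = peptide control; nearly all actives have a fitted effect of over 45% in size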
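AMA1 (3D7) with his tag at 25 nM final met compounds first, then biotinylated RON2 peptide at 25 nM; detection used donor plus acceptor beads, 10 µg/mL apiece, read by AlphaScreen after 30 min at room temperature.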
HCV inh – HCV inhibition | Huh7.5.1 HCVcc-Cre infection, luciferase reporter, 44 h | Potency, µM (highest dose often 41.8 µM), for inactives: top-dose activity change, negative = inhibition, actives largely listed as inhibitors | 340,000 compounds, 3.4% hits | AID 651820
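Luciferase read-out (15 sec integration) after a 15 min room-temperature substrate step quantifies HCVcc-Cre infection. Cells, 1,000 per well, had compound added 4 h post-plating, then virus at ~0.5 moi, and were cultured 44 h.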
Starred values were filed as active, the others as inactive; ? = inconclusive; nt = no result given; [ ] = another dose, or the depositor's remark. This is a sample that favours compounds with a hit; in the whole collection about 11% have one here. Calls come from the whole dose curve; as a rule, active = well fitted curve in the direction sought with a large enough effect; inconclusive = small, poorly fitted or top-dose-only effect, or another doubt; inactive = no such curve, though single readings can be large; an effect the other way counts as inactive or inconclusive. Unless noted, % is set by controls: 0 for no effect and ±100 for the full control effect; potency is the fitted concentration of half-maximal effect.

SMILES	Pf growth 96h	Pf growth 48h	AMA1-RON2 inh	HCV inh
COCCNC(=O)c1onc(CSc2nc3ccccc3[nH]2)c1C(=O)NCCOC	?	18%	-7%	-2%
COc1ccc2c(CC(=O)Nc3ccc(OC)c(S(=O)(=O)N4CCOCC4)c3)coc2c1	15%	5%	-14%	-22%
CCCCCCC(=O)N1C/C=C\C(c2ccc(OC)cc2)N(Cc2ccc(F)cc2)C(=O)C1 (stereo not given)	?	?	-11%	-2%
CCOC(=O)c1c(NC(=O)C2=C(C)NC(=S)NC2c2ccc(F)cc2)sc(C)c1C (stereo not given)	?	?	109%	8.9µM*
Cc1nnc2sc(SCC(=O)N3CCCCC3)nn2c1=O	0.83µM*	2.6µM*	15%	8%
CC1CCN(c2c(NCc3ccc(C(=O)N(C)C4CCCCC4)cc3)c(=O)c2=O)CC1	-19%	8.3µM*	6%	-5%
COc1cccc(N=Nc2ccc3ccccc3c2O)c1	-25%	-74%	2.8µM*	-2%
Cc1ncc(CO)c(CO)c1O	28%	2%	-2%	11%
O=C(NCc1cccc(Cl)c1)C1Cc2c(-c3ccccc3)ccnc2O1 (stereo not given)	nt	nt	1%	nt
Cc1cccc(NC(=O)CCc2ccc(S(=O)(=O)NC3CCCCC3)cc2)c1	nt	0%	-1%	-6%
CCc1cccc(NC(=O)CN(C)C2=NS(=O)(=O)c3ccccc32)c1	12µM*	?	6%	9%
Cc1ccc(C(=O)NC(C)(COc2nonc2C)COc2nonc2C)cc1	nt	12µM*	10%	-30%
COC(=O)c1ccc(NC(=O)c2cc(-c3ccncc3)nc3ccccc23)cc1	?	?	-8%	10µM*
O=[N+]([O-])c1cc([N+](=O)[O-])c(Oc2cccc(Cl)c2Cl)cc1NN1CCCCC1	?	-10%	-7%	4%
Cc1ccc2[nH]cc(CCNC(=O)C3CCCO3)c2c1 (stereo not given)	-19%	4%	-1%	7%
COC(=O)c1cc(S(=O)(=O)N(C)C2CCCCC2)cn1C	?	-4%	-1%	5%
COCCn1c(C)cc(/C=C2/NC(=O)N(Cc3ccc(C)cc3)C2=O)c1C	?	?	-10%	?
CCCCn1nnnc1C(c1cc2ccccc2o1)N1CCN(C(=O)OCC)CC1 (stereo not given)	nt	nt	-4%	nt
O=C(CN1CCCC1)N1c2ccccc2Sc2ccc(C(F)(F)F)cc21	2%	?	-6%	?
COc1ccc([C@@H]2C[C@H]3CN(Cc4ccccc4OC)C(=O)[C@]34CCCN24)cc1C	-20%	39%	-3%	?
CCOC(=O)CCCCCN1C(=O)c2cccc3cccc(c23)C1=O	6.6µM*	34%	12%	-6%
COc1ccc(C(=O)N/C(=C\c2ccccc2)C(=O)N2CCOCC2)cc1	3%	2%	24%	nt
O=[N+]([O-])c1ccc(Oc2ccc(S(=O)(=O)N3CCOCC3)cc2)cc1	?	0%	0%	11µM*
O=c1cc(SCc2ccccc2)nc[nH]1	nt	nt	-26%	18%
CC(C)OC(=O)CCCNc1ccc([N+](=O)[O-])cc1[N+](=O)[O-]	?	-14%	-10%	-10%
SMILES	Pf growth 96h	Pf growth 48h	AMA1-RON2 inh	HCV inh
O=C(COC(=O)Cc1ccccc1[N+](=O)[O-])NCc1ccc(F)cc1	38%	15%	26%	3%
CCN(CC)S(=O)(=O)c1ccc2[nH]cc(C(=O)NCCCN3CCCCC3C)c(=O)c2c1 (stereo not given)	nt	10µM*	-3%	-4%
CCOC(=O)C1CCCN(S(=O)(=O)c2cc(Br)cc3c2N(C(C)=O)CC3)C1 (stereo not given)	?	3.7µM*	4%	?
COc1ccc(/C=N/c2oc(-c3ccccc3)cc2C#N)cc1OC	22%	-12%	16%	?
Oc1ccc2ccccc2c1N=Nc1ccc(F)cc1	?	-3%	1.4µM*	-14%
Cc1ccc(CSc2nnc([C@@H]3CCCN3C(=O)OC(C)(C)C)o2)cc1	?	?	-10%	22µM*
C#CCN1CCc2onc(-c3ccc(Br)cc3)c2C1=O	nt	nt	-1%	nt
COc1ccccc1N=NNc1ccc(S(=O)(=O)NC(C)=O)cc1	nt	nt	-21%	nt
CCOC(=O)c1sc(NC(=O)CN2C(=O)NC3(CC(C)CC(C)(C)C3)C2=O)c(C(=O)OCC)c1C (stereo not given)	2.1µM*	8.3µM*	15%	5%
O=C(NCCCN1CCOCC1)c1ccc2c(c1)N(Cc1cccc(Cl)c1)C(=O)c1ccccc1S2=O (stereo not given)	-7%	12µM*	-9%	?
O=C(Nc1ccc(Cl)c(Cl)c1)OCc1cccnc1	?	-82%	-9%	22µM*
CC(=O)N1C[C@H]2CON(C)[C@H]2C[C@H]1c1cccc(-c2ccc(C#N)cc2)c1	nt	nt	13%	nt
Cc1ccc(NC(=S)/N=C(\N)Nc2nc(C)c3cc(C)c(C)cc3n2)cc1C	10µM*	?	72%	?
COc1ccc(OC)c(S(=O)(=O)N2CCN(c3c(C)cccc3C)CC2)c1	4.7µM*	?	-7%	-6%
COC(=O)[C@@]12C[C@@H](CC(=O)NCCC(C)C)C(=O)N(Cc3ccc4c(c3)OCO4)C1=CCC(C)(C)C2	nt	nt	-17%	nt
CN(CC(=O)NCC(=O)Nc1ccc(F)c(F)c1F)C1CCS(=O)(=O)C1 (stereo not given)	14%	-27%	71%	10%
CCN(CC)CC#CC(O)(c1ccccc1)c1ccccc1	19%	131%	-3%	-18%
CCCCn1c(SC(C)C(=O)NCC2CCCO2)nc2cc(C(=O)OC)ccc2c1=O (stereo not given)	8.3µM*	5.9µM*	2%	?
COc1ccc(CCNC(=O)COC(=O)CCC(=O)c2ccc(F)cc2)cc1OC	?	0%	-6%	-1%
CC[n+]1c(/C=C/N(C)c2ccccc2)n(-c2ccccc2)c2ccc(-c3nc4ccccc4s3)cc21	16%	0%	-18%	5.6µM*
COc1ccc(NC(=O)Nc2ccccc2C(=O)N2CCCC2)cc1	nt	29%	2%	4%
CC1=Nc2cc(C(=O)N3CCCC3)ccc2Sc2ccc(C)cc21	?	9.3µM*	-8%	1%
C[N+]1(CCCCSc2ccc(O)cc2)CCCCC1	-12%	9.3µM*	-6%	6%
CC(C)(C)c1ccc(S(=O)(=O)N2CCC(CO)(CC3CCCCO3)CC2)cc1 (stereo not given)	?	2.3µM*	-3%	-13%
CN1CCN(C(=O)C2=C[C@H](c3ccc(Br)cc3)C[C@H](OCCCCO)O2)CC1	7%	15%	-8%	15%
CC(C)Cn1nc(C(=O)NCc2ccccc2CN2CCCC2)c2ccccc2c1=O	?	?	-1%[11.6 µM]	?
Cc1ccc(NC(=O)c2cc(S(=O)(=O)N3CCCCC3)ccc2N2CCOCC2)cc1F	nt	12µM*	-5%	-23%

Screening data from PubChem BioAssay.
